Only some compounds are listed: those with a hit (about 3.5% of all), similar ones and a draw of the others.
MBD2 DNA inh: blocks human MBD2 binding to methylated DNA; Q9UBB5; AID 686964; inhibition, % at 4.4 µM; TR-FRET, MBD2 binding to methylated oligonucleotide; 0.31% of 370,000 active; in the data active = inhibition above about 13%
Target sequence (Q9UBB5 whole entry, looked up): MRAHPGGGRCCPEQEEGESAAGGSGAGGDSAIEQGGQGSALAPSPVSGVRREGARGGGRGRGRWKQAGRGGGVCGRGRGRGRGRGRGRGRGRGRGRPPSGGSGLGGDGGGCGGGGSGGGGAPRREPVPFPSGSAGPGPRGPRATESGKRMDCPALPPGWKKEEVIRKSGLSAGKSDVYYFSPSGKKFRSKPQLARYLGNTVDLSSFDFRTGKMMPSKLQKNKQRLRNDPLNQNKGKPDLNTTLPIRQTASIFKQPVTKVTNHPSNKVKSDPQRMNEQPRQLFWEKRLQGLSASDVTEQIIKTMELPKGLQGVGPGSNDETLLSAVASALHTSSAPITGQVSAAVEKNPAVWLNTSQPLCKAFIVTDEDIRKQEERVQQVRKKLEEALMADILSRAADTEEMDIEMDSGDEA
rCAG RNA binder: r(CAG) repeat RNA binding; TO-PRO-1 dye displacement fluorescence; inhibition, % at 3 µM; 1.3% of 370,000 active; AID 651821;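 active = inhibition above the plate cutoff, the mean of all test compounds on that plate plus 3 SD, cut at about 35% in these data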;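 also: 0% = DMSO alone and 100% = 100 µM mitoxantrone as full dye displacement; higher means more dye released from RNA so lower well fluorescence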
UHRF1 binding: human UHRF1 methylated DNA binding inhibitors; UHRF1 binding to methylated oligo, TR-FRET; inhibition, % at 4.4 µM; 0.75% of 370,000 active; AID 687016; in the data active = inhibition above about 21%;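 also: UHRF1 SRA domain binding a hemimethylated CpG hairpin DNA probe; 0% = median of test compound wells and 100% = reference inhibitor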
LEDGF integ inh: blocks HIV-1 LEDGF/p75-dependent DNA integration. TR-FRET IN-LEDGF/p75 DNA integration, Eu/Cy5. inhibition, % at 3.7 µM. 0.64% of 370,000 active;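 active = inhibition above the screen-wide mean plus 3 SD, cut at about 13% in these data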;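 also: signal is the Cy5 over europium emission ratio at 671 and 618 nm; 0% = plate median of compound wells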
DNMT1 block: blocks human DNA methyltransferase DNMT1. P26358. DNMT1 molecular beacon, Hinp1I cleavage, fluorescence. inhibition (reported as % activation of signal), % at 10 µM. 0.83% of 360,000 active. AID 588458; in the data active = inhibition above about 50%
PG9 Ab binder: binds the HIV-1 gp120 antibody PG9; AID 624416; TR-FRET gp120-PG9 antibody binding; inhibition, % at 6.7 µM; 0.43% of 360,000 active; in the data active = inhibition above about 8.5%
PG9 bind confirm: confirmation of small molecules binding HIV-1 gp120 antibody PG9; shares compounds with PG9 Ab binder; AID 651571; 90% of 1,500 active; TR-FRET PG9 antibody binding, biochemical; inhibition, % at 6.7 µM; in the data active = inhibition above about 9%
PGV04 counter: counter-screen for PG9 binders: binding control antibody PGV04. shares compounds with PG9 Ab binder. TR-FRET PGV04 antibody-gp120 binding, biochemical. inhibition, % at 6.7 µM. 95% of 1,500 active. AID 651604; in the data active = inhibition above about 9.5%
rCAG binder conf: r(CAG) RNA repeat binding, confirmation. shares compounds with rCAG RNA binder. TO-PRO-1 dye displacement fluorescence. inhibition, % at 3 µM. 70% of 4,300 active. AID 652065;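 active = inhibition above a per-plate cutoff, the mean inhibition of sample wells plus 3 SD, cut at about 35% in these data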;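 also: loss of TO-PRO-1 fluorescence as compound displaces dye from 1x1 AA loop RNA; 0% = DMSO only wells and 100% = 100 µM mitoxantrone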
DNA CAG counter: DNA CAG dye complex inhibition counter-screen | AID 652068 | 94% of 4,300 active | shares compounds with rCAG RNA binder | inhibition, % at 3 µM | d(CAG) DNA oligo TO-PRO-1 dye displacement, fluorescence;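 active = inhibition above its plate's cutoff, the mean test-well inhibition plus 3 SD, cut at about 4.8% in these data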;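 also: 0% = DNA dye mix with DMSO and 100% = 100 µM mitoxantrone; hits displace the dye from DNA and so lower well fluorescence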
DNA CAG DR: DNA CAG dye complex inhibition, dose response counter-screen; AID 686960; IC50, µM; shares compounds with rCAG RNA binder; 20% of 250 active; DNA CAG/GTC duplex TO-PRO-1 dye displacement fluorescence; in the data active = IC50 below about 10 µM
IN multimer act: HIV-1 integrase multimerization activation, counter-screen. TR-FRET HIV-1 integrase multimerization, biochemical. activation, % at 7.7 µM. shares compounds with LEDGF integ inh. 17% of 2,000 active; in the data active = activation above about 8.9%
TR-FRET interf: optically interferes with TR-FRET readout in LEDGF counter-screen; shares compounds with LEDGF integ inh; TR-FRET optical interference counterscreen, HIV-1 IN multimerization; inhibition, % at 7.7 µM; 2,000 tested, under 10 active; AID 1053135;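 active = inhibition above the mean over all tested compounds plus 3 SD, which no compound reached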;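 also: 0% = integrase with antibodies and DMSO and 100% = antibodies without integrase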
LEDGF integ conf: LEDGF/p75-dependent HIV-1 integration inhibition, confirmation; shares compounds with LEDGF integ inh; TR-FRET LEDGF/p75-dependent HIV-1 integration, biochemical; inhibition, % at 3.7 µM; 36% of 2,000 active; AID 1053136; in the data active = inhibition above about 14%
The depositor's hits bear a star; . = no result given.

SMILES	MBD2 DNA inh	rCAG RNA binder	UHRF1 binding	LEDGF integ inh	DNMT1 block	PG9 Ab binder	PG9 bind confirm	PGV04 counter	others
Cc1ccc(-n2c(C)cc(/C=C3/C(=O)NC(=O)N(C)C3=O)c2C)cc1	-2.1	-0.4	-0.7	2.7	3.1	-0.6	.	.
CCOc1cc(/C=C2\C(=O)NC(=O)N(CCc3ccc(F)cc3)C2=O)ccc1O	-4.9	27.6	-5.2	5.4	-3.0	-2.1	.	.
Cc1cc(OCC(=O)O)c2c3c(c(=O)oc2c1)CCCC3	0.4	-1.2	1.5	1.5	1.6	-0.5	.	.
CCC(CO)NC(=O)C1C=C2c3cccc4[nH]cc(c34)CC2N(C)C1 (stereo unspecified)	3.7	5.6	9.8	21.3*	-18.5	14.3*	11.6*	15.1*	IN multimer act=0.1;TR-FRET interf=-0.6;LEDGF integ conf=4.8
CC/C(=N\N1CCN(C)CC1)c1c(O)[nH]c(=O)[nH]c1=O	4.2	1.4	1.5	-0.7	0.9	0.0	.	.
CCCC(=O)OCC[N+](C)(C)C	2.1	2.9	0.0	4.5	1.5	0.8	.	.
CCn1c(O)c(C=Nc2ccc(S(N)(=O)=O)cc2)c(=O)[nH]c1=S	-1.9	2.2	-1.3	-0.8	3.0	25.3*	91.7*	92.0*
Cc1cc(OCC(=O)NC(Cc2ccc(Cl)cc2)C(=O)O)c2c3c(c(=O)oc2c1)CCC3 (stereo unspecified)	-4.9	54.3*	-0.3	-2.2	0.5	0.3	.	.	rCAG binder conf=53.7*;DNA CAG counter=15.5*
CCn1c(O)c(C=NCc2ccccc2)c(=O)[nH]c1=S	5.6	-0.1	2.1	-3.9	10.2	10.8*	27.7*	37.1*
CC(C)C[C@H]1C(=O)N2CCC[C@H]2[C@]2(O)O[C@](NC(=O)[C@@H]3C=C4c5cccc6[nH]cc(c56)C[C@H]4N(C)C3)(C(C)C)C(=O)N12	.	.	.	.	-41.8	.	.	.
CCCCCn1c(=O)c(C(=O)Nc2ccccc2S(N)(=O)=O)c(O)c2ccccc21	2.7	12.2	-1.6	-5.9	8.0	69.2*	79.2*	83.2*
CNc1ccc2oc(C[C@H]3O[C@@]4(CC[C@H]3C)O[C@H]([C@H](C)C(=O)c3ccc[nH]3)[C@H](C)C[C@H]4C)nc2c1C(=O)O	-3.5	78.5*	-4.7	10.7	14.3	-0.6	.	.	rCAG binder conf=38.3*;DNA CAG counter=7.3*
CCCCn1c(=O)c(C(=O)Nc2ccccc2S(N)(=O)=O)c(O)c2ccccc21	-2.4	17.3	0.5	1.4	4.8	-0.2	.	.
Cn1cc(/C=C2\C(=O)NC(=O)N(c3ccccc3)C2=O)c2ccccc21	-3.9	-0.2	-3.0	-0.5	5.7	11.2*	7.0	20.4*
Cc1cccc(NC(=O)CSc2nnc([C@@H](N)Cc3c[nH]c4ccccc34)o2)c1C	-0.1	6.6	-3.7	-1.6	-6.1	0.8	.	.
Oc1c(Cl)cccc1Cc1cc(Cl)cc(Cl)c1O	-5.0	58.9*	-0.9	1.7	-2.8	-2.6	.	.	rCAG binder conf=61.8*;DNA CAG counter=16.2*;DNA CAG DR=>29.9
COc1cc(/C=C2\C(=O)NC(=O)N(c3ccccc3)C2=O)c([N+](=O)[O-])cc1OC	0.6	2.5	-9.3	3.9	1.7	0.6	.	.
Cc1cccc(C)c1NC1=NCCCCS1	-8.2	-2.3	0.7	-2.1	0.7	1.1	.	.
O=C(c1ccc2c(c1)ncn2C1CCCCC1)N1CCC2(CC1)OCCO2	-3.2	4.2	1.3	-1.2	.	-0.2	.	.
COC(=O)C1=C(c2ccc(C(C)=O)cc2)C[C@@H]2CC[C@H]1N2C(=O)NCCO	-1.0	0.6	1.3	0.1	5.8	0.3	.	.
CC[C@@H](C(=O)[C@@H](C)[C@@H](O)[C@H](C)CCc1ccc(C)c(O)c1C(=O)O)[C@H]1O[C@](CC)([C@H]2CC[C@](O)(CC)[C@H](C)O2)C[C@@H]1C	-2.5	57.8*	-1.2	9.3	17.8	-1.1	.	.	rCAG binder conf=60.2*;DNA CAG counter=12.3*;DNA CAG DR=>29.9
CCn1c(O)c(C=Nc2ccc(S(N)(=O)=O)cc2)c(=O)n(CC)c1=S	-3.1	16.6	1.7	-4.1	-3.6	54.3*	68.7*	86.0*
OCC#CC[N+]1(CC#Cc2ccccc2)CCOCC1	1.2	-1.6	-0.4	1.0	-1.6	-0.9	.	.
Oc1c(Cl)cc(Cl)cc1CN1CCN(Cc2ccccc2)CC1	0.9	-5.8	3.1	-2.8	-1.3	-1.4	.	.
CCCOC(=O)COc1cc(C)cc2oc(=O)c3c(c12)CCC3	-1.1	-0.3	5.3	-1.2	-2.2	9.9*	22.9*	29.5*
SMILES	MBD2 DNA inh	rCAG RNA binder	UHRF1 binding	LEDGF integ inh	DNMT1 block	PG9 Ab binder	PG9 bind confirm	PGV04 counter	others
CCOc1ccc(N2C(=O)/C(=C/c3ccc(C)o3)C(=O)NC2=S)cc1	-2.9	36.2*	-1.9	3.6	50.1*	0.1	.	.	rCAG binder conf=44.7*;DNA CAG counter=17.3*
CC[C@@H](CO)NC(=O)[C@@H]1C=C2c3cccc4[nH]cc(c34)C[C@H]2N(C)C1	0.2	5.0	10.6	14.1*	-4.6	15.8*	21.3*	33.2*	IN multimer act=-0.3;TR-FRET interf=1.2;LEDGF integ conf=16.7*
COc1ccc(OC)c(N2C(=O)NC(=O)/C(=C/c3ccc([N+](=O)[O-])s3)C2=O)c1	-2.0	78.8*	1.3	10.4	20.9	-2.8	.	.	rCAG binder conf=72.9*;DNA CAG counter=37.6*
C=CCN1CC[C@]23c4c5ccc(O)c4OC2C(O)CC[C@@]3(O)[C@H]1C5 (stereo partly specified)	-3.9	2.4	-1.2	0.1	-2.1	-0.1	.	.
CCOc1ccc(N2C(=O)NC(=O)/C(=C\c3ccc(N4CCCCC4)o3)C2=O)cc1	2.0	-24.4	-2.2	-5.6	11.1	-5.7	.	.
NS(=O)(=O)c1ccc(N=Cc2c(O)n(C3CCCCC3)c(=O)n(C3CCCCC3)c2=O)cc1	-3.9	8.7	-1.4	-3.4	-10.3	-0.2	.	.
C[N+](C)(C)CC1CCCC1=O (stereo unspecified)	-4.0	1.9	-1.4	-1.2	1.6	-0.9	.	.
